In PubChem BioAssay (NCI) one finds growth data, which are given here for 14 compounds.

Test systems include HCT-15 colon; HT29 colon; SNB-75 CNS; SNB-19 CNS; U251 CNS; PC-3 prostate; SK-MEL-5 melanoma; UACC-62 melanoma; LOX IMVI melanoma; SK-MEL-28 melanoma.
Holding throughout (experiment): NCI-60 one-dose screen, 48 h (100 = growth as untreated, 0 = no growth, -100 = all killed)
Conditions in all cases: 10 µM unless noted

The panel holds about 83,000 compounds, 20% with a hit somewhere; the sample as a whole holds those more often.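 The test compound was applied at a single concentration to cells in 96-well plates for 48 hours, and percent growth was recorded.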 Values without a mark were called inactive. Active and inactive are the calls of the source. Rule for the calls: active = growth percent below 10; inactive = the rest.

With `Nc1nc(Cl)c2c(ncn2Cc2ccc(CCl)cc2)n1`, the growth was 84.9% with HCT-15 colon; 91% with HT29 colon; 100% in the test with SNB-75 CNS; 93.2% in the test on SNB-19 CNS; 81.4% in the test on U251 CNS; 77.6% in the test on PC-3 prostate. The growth in the test on SK-MEL-5 melanoma is 70.3%; in the test on UACC-62 melanoma, 78.4%; in the test with LOX IMVI melanoma, 69.7%; with SK-MEL-28 melanoma it was 101%.

Consider `CC/C=C\C[C@H](O)C/C=C1/C(=O)C(Cl)=C[C@@H]1C/C=C\CCCC(=O)OC`, for which the growth with HCT-15 colon is -61.5% (active); with HT29 colon it was -76.7% (active); with SNB-75 CNS it was 50%; in the test on SNB-19 CNS, -10.9% (active); with U251 CNS it was -75.7% (active); with PC-3 prostate, -33.9% (active). The growth in the test with SK-MEL-5 melanoma was -77.7% (active); in the test on UACC-62 melanoma it was -57% (active); in the test with LOX IMVI melanoma it was -89.9% (active); in the test with SK-MEL-28 melanoma it was -2.03% (active).

For the compound `O=S(=O)(c1ccccc1)n1ccc(-c2ccc3c(c2)CCO3)n1`, the growth with HCT-15 colon was 92.8%; with HT29 colon it was 92.8%; in the test with SNB-75 CNS it was 76.2%; in the test on SNB-19 CNS it was 83.4%; with U251 CNS, 73.6%; in the test on PC-3 prostate, 84.2%. For the same compound, the growth in the test with SK-MEL-5 melanoma was 70.2%; in the test with UACC-62 melanoma, 73.1%; with LOX IMVI melanoma it was 85.2%; in the test with SK-MEL-28 melanoma, 86.2%.

In the case of `COC(=O)C(CC(=O)c1ccc(-c2ccccc2)cc1)c1ccccc1` (stereo not given), the growth in the test with HCT-15 colon was 31.3%; with HT29 colon it was 6.34% (active); in the test with SNB-75 CNS it was 72.5%; with SNB-19 CNS, 75.5%; in the test on U251 CNS it was 71.1%; with PC-3 prostate, 64.4%. Besides, the growth with SK-MEL-5 melanoma is 45.5%; in the test on UACC-62 melanoma, 51.3%; with LOX IMVI melanoma, 44.9%; in the test with SK-MEL-28 melanoma, 70.9%.

As to `Cc1oc2nc[nH]c(=O)c2c1C(=O)/C=C/c1ccc(Cl)cc1Cl`, the growth in the test with HCT-15 colon was 50.6%; with HT29 colon, 30.4%; with SNB-75 CNS, 44.6%; in the test with SNB-19 CNS it was 84%; in the test on U251 CNS it was 85.1%; in the test on PC-3 prostate it was 59.2%. The growth is 81.6% with SK-MEL-5 melanoma, 53.5% in the test on UACC-62 melanoma, 52.2% in the test with LOX IMVI melanoma and 89.1% with SK-MEL-28 melanoma.

As to `O=C(Nc1ccc(I)cc1)c1cccc([N+](=O)[O-])c1O`, the growth with HCT-15 colon was 18.6%; in the test on HT29 colon, 28.1%; with SNB-75 CNS, 41.2%; with SNB-19 CNS, 16.8%; in the test on U251 CNS, 10.3%; in the test on PC-3 prostate, 7.46% (active). In addition, the growth with SK-MEL-5 melanoma was -44.1% (active); in the test with UACC-62 melanoma, 20.8%; in the test with LOX IMVI melanoma, 8.65% (active); with SK-MEL-28 melanoma it was 21.5%.

`CC(=O)/C=C/c1cc2cc(Cl)ccc2[nH]c1=O`: the growth in the test with HCT-15 colon is 76%; in the test on HT29 colon, 76.8%; with SNB-75 CNS it was 102%; with SNB-19 CNS, 68.8%; in the test on U251 CNS, 62.1%; in the test with PC-3 prostate, 77.5%. In addition, the growth in the test with SK-MEL-5 melanoma was 96.5%; with UACC-62 melanoma, 80.8%; in the test on LOX IMVI melanoma it was 69.1%; with SK-MEL-28 melanoma, 99.9%.

`COc1ccc(-c2nc(-c3ccccc3)c(-c3ccccc3)n2C2CC2)cc1OC1CCCCC1`: the growth with HCT-15 colon is 41.7%; in the test on HT29 colon, 49.2%; in the test on SNB-75 CNS, 56.3%; with SNB-19 CNS it was 83.7%; with U251 CNS, 43.9%; in the test with PC-3 prostate, 43.4%. In addition, the growth is 36% with SK-MEL-5 melanoma, 60.8% with UACC-62 melanoma, 45.6% in the test on LOX IMVI melanoma and 77.7% in the test with SK-MEL-28 melanoma.

Take `CC(C)(C)c1cn2cccc(C(=O)N3CCN(CC(=O)Nc4ccc(Cl)cc4C(=O)c4ccccc4Cl)CC3)c2n1`: the growth was 47.5% with HCT-15 colon; 22.2% with HT29 colon; 78.4% with SNB-75 CNS; 73.2% in the test on SNB-19 CNS; 43.4% in the test on U251 CNS; 17.6% in the test on PC-3 prostate. In addition, the growth in the test on SK-MEL-5 melanoma is 12.5%; in the test with UACC-62 melanoma, 57.6%; in the test with LOX IMVI melanoma it was 63.5%; in the test with SK-MEL-28 melanoma, 89.8%.

For `Cc1nc(Nc2cccnc2)sc1C(=O)/C=C/c1ccc(F)cc1`, the growth in the test on HCT-15 colon was 20.4%; with HT29 colon, 8.45% (active); in the test with SNB-75 CNS, 2.4% (active); with SNB-19 CNS, 18.9%; in the test with U251 CNS, 12.9%; with PC-3 prostate, 27.6%. The growth was 67.6% in the test on SK-MEL-5 melanoma, 46.3% in the test on UACC-62 melanoma, 8.41% (active) in the test on LOX IMVI melanoma and 87.6% with SK-MEL-28 melanoma.

Consider `CNC(=O)c1cc(Oc2ccc3c(c2)sc2nc(-c4ccc(Cl)cc4)cn23)ccn1`, for which the growth in the test on HCT-15 colon was 83.6%; in the test on HT29 colon it was 105%; in the test on SNB-75 CNS, 47.9%; in the test with SNB-19 CNS, 54%; in the test with U251 CNS, 69.5%; in the test with PC-3 prostate, 78.8%. Also, the growth in the test with SK-MEL-5 melanoma was 87.4%; in the test on UACC-62 melanoma, 85.1%; with LOX IMVI melanoma it was 87.4%; in the test on SK-MEL-28 melanoma, 104%.

Take `COc1ccc(/C(=N/O)c2cc(F)c(F)c(OC)c2F)cc1O`: the growth in the test on HCT-15 colon was 22.9%; with HT29 colon, 28%; in the test on SNB-75 CNS it was -11% (active); in the test with SNB-19 CNS, 38.8%; in the test with U251 CNS it was 18.2%; with PC-3 prostate, 21.5%. Also, the growth in the test on SK-MEL-5 melanoma is 14.1%; in the test with UACC-62 melanoma, 29.8%; in the test with LOX IMVI melanoma, 46.5%; with SK-MEL-28 melanoma, 66.9%.

Turning to `COc1cc(C2C=C(C)N=C3SC=CN32)cc(OC)c1OC` (stereo not given), the growth is 106% with HCT-15 colon; 110% with HT29 colon; 94.7% with SNB-75 CNS; 107% in the test with SNB-19 CNS; 103% in the test on U251 CNS; 94.5% with PC-3 prostate. The growth is 106% in the test on SK-MEL-5 melanoma, 107% in the test on UACC-62 melanoma, 97.8% in the test with LOX IMVI melanoma and 109% in the test on SK-MEL-28 melanoma.

Consider `COc1ccc(C(=O)/C=C/c2cccc([N+](=O)[O-])c2)c(OC)c1`, for which the growth in the test on HCT-15 colon was -47.2% (active); in the test on HT29 colon it was -3.14% (active); in the test with SNB-75 CNS, 35.2%; in the test with SNB-19 CNS, 17%; in the test on U251 CNS, -16.2% (active); in the test on PC-3 prostate it was 33.3%. Besides, the growth is 41.4% in the test with SK-MEL-5 melanoma, 31.5% with UACC-62 melanoma, -73.3% (active) with LOX IMVI melanoma and 69.4% with SK-MEL-28 melanoma.
